For 10 compounds, composite z-score and z-score results are on record in PubChem BioAssay.

Assay [1] concerns PRMT1 (protein arginine N-methyltransferase 1). Briefly: small molecules binding arginine methyltransferase PRMT1 – biochemical, small-molecule microarray, 635 nm fluorescence, primary screen (AID 1088).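 Further: binding of Prmt1 protein to compounds spotted on small-molecule microarray slides.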 To be noted: higher = more signal.
Assay [2] is described as follows: growth effects on S. cerevisiae YJM789 – YJM789 clinical isolate, OD600, 24 h, basal, primary screen (AID 1089).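 Further: growth of clinical yeast isolate S. cerevisiae YJM 789 seeded 1000 cells per well; test concentration not given here.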 The settings on record: higher = more signal, called active from +8 up or from −8 down.
Assay [3] in a line: S. pombe growth modifiers, basal conditions – strain 972, OD600, 24 h, no modulator, primary screen (AID 1090).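 Further: basal condition with compound alone and no growth modifier present; test concentration not given here.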 To be noted: S. pombe 972 growth, higher = more signal, called active from +8 up or from −8 down.
Assay [4] is described as follows: budding yeast growth modifiers under rapamycin – strain BY4716, OD600, 96 h, primary screen (AID 1091). Further: test concentration not given here. To be noted: S. cerevisiae BY4716 + rapamycin, higher = more signal, called active from +8 up or from −8 down.
Assay [5] addresses Torsin-1A-interacting protein 2 (Homo sapiens) (UniProt Q8NFQ8). Briefly: small molecules binding lysate-expressed LULL1 – cell lysate, human LULL1 lysate, 635/667 nm fluorescence, primary screen (AID 1092).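 Further: probe is lysate of COS7 cells overexpressing human LULL1; score merges per-feature 667 nm fluorescence with signal-to-noise.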 The settings on record: small-molecule microarray, hLULL1 lysate binding, 635 nm fluorescence; higher = more signal.
Assay [6] is described as follows: optical density change of DRC41 E. coli – strain DRC41, OD650, 24 h, E. coli filamentation project, primary screen (AID 1093).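 Further: MC1000 strain lacking acrAB efflux and sulA so SOS filamentation is blocked; test concentration not given here.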 To be noted: E. coli DRC41 growth, higher = more signal, called active from +8 up or from −8 down.
A short description of assay [7]: probe aLefty2 binding to arrayed compounds – biochemical, biotinylated probe, 635/667 nm fluorescence, primary screen (AID 1094).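 Further: score merges spot fluorescence near 667 nm with spot signal-to-noise ratio.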 The settings on record: small-molecule microarray, higher = more signal.
The test system of assay [8] is Noggin (protein binding on small-molecule microarray). Briefly: small molecules binding Noggin protein – biochemical, 635/667 nm fluorescence, primary screen (AID 1095).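 Further: score merges 667 nm feature fluorescence with signal to noise over triplicate slides.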 To be noted: 635 nm fluorescence, higher = more signal.
Assay [9] has as its target Neurogenic locus notch homolog protein 3 (Homo sapiens) (UniProt Q9UM47). The assay can be described thus: small molecules binding NOTCH3 protein – biochemical, 635/667 nm fluorescence, primary screen (AID 1096). The settings on record: small-molecule microarray, 635 nm fluorescence, higher = more signal.
Assay [10] is described as follows: probe aEGFR binding to arrayed compounds – biochemical, biotinylated probe, 635/667 nm fluorescence, primary screen (AID 1097).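 Further: probe is a biotinylated anti-EGFR antibody binding compounds printed on slides; score combines fluorescence near 667 nm and signal to noise of each spot.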 To be noted: small-molecule microarray, higher = more signal.

Activity calls are given as the source filed them.

Torsin-1A-interacting protein 2 (Homo sapiens), sequence (Q8NFQ8 whole entry, looked up): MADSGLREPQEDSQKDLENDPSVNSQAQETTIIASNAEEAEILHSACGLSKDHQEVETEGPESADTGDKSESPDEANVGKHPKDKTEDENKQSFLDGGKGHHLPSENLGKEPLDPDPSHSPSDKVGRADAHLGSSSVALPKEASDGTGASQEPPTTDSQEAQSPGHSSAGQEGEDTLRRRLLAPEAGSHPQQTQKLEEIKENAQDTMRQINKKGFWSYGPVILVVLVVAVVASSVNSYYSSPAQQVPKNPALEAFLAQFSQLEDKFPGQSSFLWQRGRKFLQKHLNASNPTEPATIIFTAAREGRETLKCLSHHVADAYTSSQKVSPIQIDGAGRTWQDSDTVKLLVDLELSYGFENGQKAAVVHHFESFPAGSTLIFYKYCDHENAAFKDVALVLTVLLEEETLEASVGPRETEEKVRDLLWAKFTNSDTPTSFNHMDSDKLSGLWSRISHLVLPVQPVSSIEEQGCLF
Neurogenic locus notch homolog protein 3 (Homo sapiens), sequence (Q9UM47 whole entry, looked up): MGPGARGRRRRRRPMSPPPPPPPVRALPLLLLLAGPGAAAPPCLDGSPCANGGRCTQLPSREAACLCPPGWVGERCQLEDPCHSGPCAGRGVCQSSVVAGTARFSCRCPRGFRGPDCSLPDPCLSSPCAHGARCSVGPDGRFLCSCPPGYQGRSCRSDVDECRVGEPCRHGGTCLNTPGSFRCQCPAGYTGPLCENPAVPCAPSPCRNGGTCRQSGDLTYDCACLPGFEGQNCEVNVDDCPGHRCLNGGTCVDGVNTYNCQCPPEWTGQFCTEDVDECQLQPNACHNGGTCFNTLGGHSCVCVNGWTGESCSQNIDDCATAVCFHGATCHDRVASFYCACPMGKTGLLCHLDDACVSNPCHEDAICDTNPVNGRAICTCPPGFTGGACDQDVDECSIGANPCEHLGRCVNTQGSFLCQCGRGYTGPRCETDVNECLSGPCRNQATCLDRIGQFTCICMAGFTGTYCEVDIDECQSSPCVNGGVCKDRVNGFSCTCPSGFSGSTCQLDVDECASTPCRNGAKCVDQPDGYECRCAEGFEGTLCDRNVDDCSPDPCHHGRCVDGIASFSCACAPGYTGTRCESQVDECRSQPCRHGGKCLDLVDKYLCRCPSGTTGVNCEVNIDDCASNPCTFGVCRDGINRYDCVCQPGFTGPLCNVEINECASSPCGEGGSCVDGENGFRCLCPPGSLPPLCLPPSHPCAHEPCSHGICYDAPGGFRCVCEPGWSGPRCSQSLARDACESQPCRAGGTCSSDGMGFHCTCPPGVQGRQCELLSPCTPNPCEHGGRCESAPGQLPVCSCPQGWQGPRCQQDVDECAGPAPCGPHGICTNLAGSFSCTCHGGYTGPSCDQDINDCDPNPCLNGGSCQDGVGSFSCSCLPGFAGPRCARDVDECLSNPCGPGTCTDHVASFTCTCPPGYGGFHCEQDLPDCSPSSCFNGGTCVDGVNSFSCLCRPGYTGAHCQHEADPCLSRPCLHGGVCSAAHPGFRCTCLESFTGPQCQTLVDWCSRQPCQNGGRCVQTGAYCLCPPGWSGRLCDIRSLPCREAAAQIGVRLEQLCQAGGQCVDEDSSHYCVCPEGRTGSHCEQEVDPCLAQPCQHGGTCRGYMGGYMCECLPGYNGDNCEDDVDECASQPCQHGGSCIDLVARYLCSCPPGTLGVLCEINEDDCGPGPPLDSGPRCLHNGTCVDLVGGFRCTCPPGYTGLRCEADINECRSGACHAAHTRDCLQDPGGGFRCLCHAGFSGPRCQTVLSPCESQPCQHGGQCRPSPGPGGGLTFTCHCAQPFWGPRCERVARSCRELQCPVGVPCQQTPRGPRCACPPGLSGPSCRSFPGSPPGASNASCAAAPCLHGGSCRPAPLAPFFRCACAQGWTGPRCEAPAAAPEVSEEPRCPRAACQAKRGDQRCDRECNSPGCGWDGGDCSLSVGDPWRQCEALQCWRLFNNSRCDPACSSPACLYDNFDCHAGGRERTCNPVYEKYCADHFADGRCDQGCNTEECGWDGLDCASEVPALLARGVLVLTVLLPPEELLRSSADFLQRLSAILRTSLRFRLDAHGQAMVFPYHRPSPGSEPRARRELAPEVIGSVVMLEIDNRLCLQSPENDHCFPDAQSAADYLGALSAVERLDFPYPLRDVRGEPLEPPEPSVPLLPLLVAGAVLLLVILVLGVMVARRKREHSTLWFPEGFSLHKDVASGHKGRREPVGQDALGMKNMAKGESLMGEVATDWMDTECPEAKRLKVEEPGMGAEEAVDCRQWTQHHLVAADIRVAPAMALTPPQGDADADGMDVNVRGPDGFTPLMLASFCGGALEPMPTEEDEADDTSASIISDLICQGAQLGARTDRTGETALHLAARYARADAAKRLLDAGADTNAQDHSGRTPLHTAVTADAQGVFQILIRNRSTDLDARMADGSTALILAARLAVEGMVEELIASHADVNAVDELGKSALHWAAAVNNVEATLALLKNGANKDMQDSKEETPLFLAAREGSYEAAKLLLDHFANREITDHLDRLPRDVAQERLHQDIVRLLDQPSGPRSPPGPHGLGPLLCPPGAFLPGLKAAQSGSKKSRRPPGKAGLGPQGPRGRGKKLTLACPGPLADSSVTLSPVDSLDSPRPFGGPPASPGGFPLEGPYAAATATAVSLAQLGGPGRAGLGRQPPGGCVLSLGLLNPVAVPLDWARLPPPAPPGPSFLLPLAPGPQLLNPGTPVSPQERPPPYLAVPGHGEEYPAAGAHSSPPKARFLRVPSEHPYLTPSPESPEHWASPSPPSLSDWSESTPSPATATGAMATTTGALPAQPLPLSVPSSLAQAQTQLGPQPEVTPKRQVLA

With `C=CCNC(=O)[C@@H]1[C@H]2C(=O)O[C@H](c3ccccc3)[C@H](c3ccccc3)N2[C@H](c2ccc(OCCO)cc2)[C@@]12C(=O)N(C(=O)OCCOC)c1ccccc12`, the composite z-score is 1.53 in assay [1]; 2.92 in [5]; -0.0267 in assay [7]; 1.04 in assay [8]; 1.06 in [9]; 0.0413 in assay [10]. Further, the z-score in assay [2] was 2.46 (inactive); in assay [3], 1.67 (inactive); in assay [4], 5.18 (inactive); in assay [6], 0.246 (inactive).

Consider `CC1C2C(CCCO)=CC(C3C(=O)N(C(N)=O)C(=O)C23)N1Cc1cccc(OC(F)(F)F)c1` (stereo not given), for which the composite z-score in [1] was 1.31; in assay [5] it was 2.79; in [7] it was -0.139; in assay [8], 0.487; in [9], 0.628; in assay [10], -0.0828. In addition, the z-score is -3.02 (inactive) in assay [2], -0.198 (inactive) in assay [3], 0.58 (inactive) in assay [4] and 0.262 (inactive) in assay [6].

For the compound `C=C(COC)C(=O)CC[C@@H](OC(=O)c1ccccc1-c1ccccc1C(=O)O)c1ccccc1OCCO`, the composite z-score in assay [1] was 1.37; in assay [5], -0.225; in assay [7], -0.122; in assay [8], 0.641; in assay [9], 0.586; in assay [10], -0.184. Moreover, the z-score in [2] is -1.4 (inactive); in [3], -1.95 (inactive); in assay [4] it was -1.12 (inactive); in [6], -0.434 (inactive).

On to `COCCCNC(=O)[C@@]1(Cc2ccccc2I)c2ccccc2C(=O)N(Cc2ccccc2C(F)(F)F)[C@H]1c1ccc(CO)cc1`, for which the composite z-score in assay [1] was 1.4; in [5] it was 2.47; in assay [7], -0.0654; in assay [8], -0.473; in [9] it was 0.03; in assay [10], -0.291. The z-score in assay [2] is -0.784 (inactive); in [3] it was 0.25 (inactive); in assay [4], 0.437 (inactive); in assay [6], -0.627 (inactive).

Turning to `Cc1ccc(S[C@]2(C(=O)NCCN3CCOCC3)CC(=O)N(C(C)C)[C@@H]2c2ccc(CO)cc2I)cc1`, the composite z-score in [1] is 1.5; in [5] it was 2.46; in [7], 0.126; in assay [8] it was -0.889; in assay [9], 0.0467; in [10], -0.0234. The z-score is -2.73 (inactive) in [2], -1.75 (inactive) in [3], -0.616 (inactive) in assay [4] and 3.42 (inactive) in assay [6].

As for `O=C1C2C=CC(C(O)C(c3ccccc3)c3ccccc3)N(Nc3ccccc3F)C2C(=O)N1c1ccccc1` (stereo not given), the composite z-score in assay [1] is 1.52; in assay [5] it was 3.58; in assay [7], 0.0943; in assay [8] it was 0.295; in assay [9], 1.02; in assay [10], 0.162. Further, the z-score in assay [2] was 0.504 (inactive); in [3], 0.973 (inactive); in [4], 1.75 (inactive); in [6], -1.06 (inactive).

In the case of `CCN1C(=O)C2CC(=O)C3C(CN(S(=O)(=O)c4ccc(C)cc4)C3c3ccc(C)cc3)C2C1=O` (stereo not given), the composite z-score in assay [1] is 0.751; in assay [5], 2.75; in assay [7] it was -0.0176; in [8] it was -0.841; in assay [9], 0.627; in [10], -0.0089. Moreover, the z-score in assay [2] was -0.01 (inactive); in assay [3], 0.616 (inactive); in assay [4], 0.627 (inactive); in assay [6], 0.398 (inactive).

For `COC(=O)C1=CC(CCCO)=CC(c2ccc(CN3CCCC3)cc2)N(C)C=C1C(=O)OC` (stereo not given), the composite z-score in assay [1] was 0.853; in assay [5] it was 3.4; in assay [7] it was 0.0723; in assay [8], -0.2; in assay [9] it was 0.276; in assay [10], 0.0816. Also, the z-score in assay [2] is -0.512 (inactive); in [3] it was 0.0939 (inactive); in assay [4], -0.19 (inactive); in assay [6] it was 0.0791 (inactive).

On to `O=C1c2ccccc2[C@@]2(Cc3ccccc3N(CC(F)(F)F)C2=O)[C@H](c2ccc(CO)cc2)N1Cc1ccccc1`, for which the composite z-score in assay [1] is 0.349; in [5] it was -0.117; in assay [7], -0.147; in [8] it was 0.666; in assay [9], -0.242; in assay [10] it was -0.177. Further, the z-score is 0.633 (inactive) in [2], -0.269 (inactive) in assay [3], -1.49 (inactive) in assay [4] and -1.91 (inactive) in [6].

For the compound `CCOC(=O)C[C@H]1[C@H](OC(=O)c2cc3ccccc3oc2=O)[C@@H](NC(=O)c2ccc(-c3ccccc3)cc2)c2cc(OCCCO)ccc2N1C(=O)Cc1ccc(OC)cc1`, the composite z-score in assay [1] is 1.2; in assay [5] it was 1.93; in [7], -0.212; in assay [8], 0.421; in assay [9], 1.11; in assay [10], 0.148. Besides, the z-score in assay [2] was -0.792 (inactive); in assay [3], -0.398 (inactive); in assay [4] it was -0.077 (inactive); in [6] it was -0.423 (inactive).
